One may read the inhibition as the change of the read-out against control, counted positive when it falls.

The campaign covered roughly 360,000 compounds. About 8,200 (2.3%) were called active. This excerpt belongs to a sample that is enriched for actives. Unmarked numbers belong to inactive results. Rule as the data show it: active = inhibition above about 27%; inactive = the rest.

This assay deals with Fructose-bisphosphate aldolase (Mycobacterium tuberculosis (strain ATCC 25618 / H37Rv)) (UniProt P9WQA3). In words: M. tuberculosis aldolase activity blockers – biochemical, fluorescence, strain H37Rv, primary screen (AID 588726).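 Also: 0% = vehicle and 100% = reference inhibitor.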 As to conditions: purified M. tuberculosis FBA, fluorescence read-out, at 1 µM, hits give high values.
Chain of Fructose-bisphosphate aldolase (Mycobacterium tuberculosis (strain ATCC 25618 / H37Rv)) (P9WQA3 whole entry, looked up): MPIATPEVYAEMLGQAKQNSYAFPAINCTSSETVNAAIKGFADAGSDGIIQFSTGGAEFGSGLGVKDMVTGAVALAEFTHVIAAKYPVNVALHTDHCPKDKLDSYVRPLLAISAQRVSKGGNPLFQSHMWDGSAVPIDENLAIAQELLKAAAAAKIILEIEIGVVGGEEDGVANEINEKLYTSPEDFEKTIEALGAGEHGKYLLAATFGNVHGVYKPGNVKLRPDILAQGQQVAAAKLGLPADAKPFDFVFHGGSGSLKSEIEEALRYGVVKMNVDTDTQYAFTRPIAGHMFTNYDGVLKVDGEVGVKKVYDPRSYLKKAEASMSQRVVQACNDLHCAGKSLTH
In the case of `NS(=O)(=O)c1ccc2nc(NC(=O)C3=COCCO3)sc2c1`, the inhibition was 1.72%.

Take `COc1ccc(N(C(=O)c2snc(C(N)=O)c2N)C(C(=O)NC2CCCC2)c2ccc(C)o2)c(OC)c1` (stereo not drawn): the inhibition was 2.34%.

Turning to `CN(C(=O)CSc1nnc(-c2c[nH]c3ccccc23)o1)C1CCS(=O)(=O)C1` (stereo not drawn), the inhibition was 0.37%.

Take `Cc1c(C)c2ccc(OCC(=O)N3CCC(C(=O)O)CC3)c(C)c2oc1=O`: the inhibition is 119% (active).

Turning to `COC(=O)C1NN=C(C(=O)c2ccc(Br)cc2)C1c1cccc(Br)c1` (stereo not drawn), the inhibition was -2.34%.

For `Cc1ccc(S(=O)(=O)n2oc(=O)c(C3CCCCC3)c2N)cc1`, the inhibition is -0.6%.

With `COc1ccc(OC)c(S(=O)(=O)Nc2ccccc2F)c1`, the inhibition was -2.78%.

For the compound `O=c1ccc(-c2ccc(S(=O)(=O)Nc3ccccc3)o2)n[nH]1`, the inhibition was 2.01%.

In the case of `O=C(NCc1cccc(Cl)c1)C1=CC=CN2CCS(=O)(=O)N=C12`, the inhibition was 30.5% (active).

`Cc1ccc(-c2nn(-c3ccccc3)cc2/C=C/C(=O)Nc2cccc(S(N)(=O)=O)c2)cc1`: the inhibition was 2.47%.

In the case of `Cc1nn(-c2ccccc2)nc1C(=O)OCC(=O)N1CCCCC1C` (stereo not drawn), the inhibition is 31.5% (active).

On to `Cc1cc(C(=O)NNC(=O)c2cccc(S(=O)(=O)N3CCOCC3)c2)c2ccccc2n1`, for which the inhibition is -2.38%.

Turning to `Cc1ccc(Cn2c(C)nc3c(c2=O)c2nc4ccccc4nc2n3Cc2ccco2)cc1`, the inhibition is 47.6% (active).

`O=C(COC(=O)CNS(=O)(=O)c1ccc(F)c(F)c1F)NC1CCCC1`: the inhibition is -3.58%.

As for `CN(C)c1ccc(-c2nnc(-c3cccnc3)o2)cc1`, the inhibition is 14.1%.

Consider `Oc1c(Cl)cc(Cl)c(Cl)c1Cc1c(O)c(Cl)cc(Cl)c1Cl`, for which the inhibition was 0.15%.

Consider `Cc1ccc2cc(C#N)c(NCCNC(=S)NCCCN3CCOCC3)nc2c1`, for which the inhibition is 11.2%.

Turning to `CN1C(C(=O)NCC2CC2)CC2Cn3c(nc4ccccc43)C21` (stereo not drawn), the inhibition is -0.07%.

Turning to `COc1ccc(C)cc1N(CC(=O)N1CCCC1)S(=O)(=O)c1ccccc1`, the inhibition was -1.91%.

For the compound `COc1ccc(NC(=O)C2C3C=CC(C3)C2C(=O)NCc2ccccn2)c(OC)c1` (stereo not drawn), the inhibition is 3.99%.

`N#CC1(NC(=O)COc2ccc3oc4ccccc4c3c2)CCCCC1`: the inhibition is -0.49%.

With `COCc1c(C(=O)OCC(=O)Nc2ccc(OC(F)F)cc2)oc2ccccc12`, the inhibition was 1.74%.

Turning to `O=C(Nc1cccc(F)c1)[C@@H]1CCCN1`, the inhibition is 4.68%.

In the case of `O=C(O)CSc1ccc(S(=O)(=O)N2CCCC2)cn1`, the inhibition is -0.83%.

With `CCC1CCCCN1C(=O)CSc1nc2c(c(=O)n(C)c(=O)n2C)n1C` (stereo not drawn), the inhibition was 0.65%.

Turning to `CN1C(=O)/C(=C\c2cc(Br)cs2)c2ccccc21`, the inhibition was 0.16%.

As to `CCn1c(=O)cc(SCC(=O)NCCC2=CCCCC2)c2ccccc21`, the inhibition is 6.21%.

Turning to `NS(=O)(=O)c1ccc(N2C(=O)C3C4CC(C(Br)C4Br)C3C2=O)cc1` (stereo not drawn), the inhibition is 2.97%.

Turning to `CCN1CCCC1Cn1cnc2c([nH]c3cc(OC)ccc32)c1=O` (stereo not drawn), the inhibition is 1.27%.

For the compound `C[C@@H]1CN([C@@H](C)CO)C(=O)c2c(c3ccccc3n2C)-c2ccccc2CO[C@H]1CN(C)C(=O)C1CC1`, the inhibition is 2.36%.

`CC(C)(C)OC(=O)C[C@@H]1C/C=C\C[C@H](CC(=O)N[C@@H](CO)Cc2ccccc2)C(=O)N[C@H](Cc2ccccc2)COC1=O`: the inhibition was 3.41%.

For `CCC1CCCCN1CCCNC(=O)c1cc2c(Cl)nc3ccccc3c2s1` (stereo not drawn), the inhibition was -4.11%.

Take `CSCCC(NC(=O)c1ccco1)C(=O)NCCc1ccc(F)cc1` (stereo not drawn): the inhibition was 0.46%.

`O=C(CCC(=O)N/N=C/c1ccc(Br)o1)N/N=C/c1ccc(Br)o1`: the inhibition is 31.8% (active).

With `O=[N+]([O-])c1ccc2nc(-c3ccccn3)[nH]c2c1`, the inhibition is -3.65%.

In the case of `CN(C(=O)c1ccccn1)c1nnc(-c2ccccn2)s1`, the inhibition is 31.6% (active).

On to `O=C(Nc1ccc2nccnc2c1)c1ccco1`, for which the inhibition is 50.1% (active).

Take `Cc1cc(C)c(NC(=S)N2CCCC2C(=O)O)c(C)c1` (stereo not drawn): the inhibition is 0.88%.

Take `Cc1cnc(C(=O)OCC(=O)N2CCc3ccccc32)cn1`: the inhibition is 69% (active).

In the case of `Cc1cccc(-c2cnc(C(O)c3ccc4ccccc4c3)[nH]2)c1` (stereo not drawn), the inhibition is -1.57%.

As for `CCOC(=O)c1oc2c(CN3CCN(C)CC3)c(O)ccc2c(=O)c1-c1ccc(Br)cc1`, the inhibition is -0.95%.

For the compound `Clc1ccc(Cl)c(Oc2ccc(Oc3nc(Cl)ccc3Cl)cc2)n1`, the inhibition was 4.19%.

Take `CC(=O)c1ccc(NC(=O)CSc2nc3ccccc3c(=O)n2CCCN2CCOCC2)cc1`: the inhibition was -0.35%.

`Cc1cc(C)cc(NC(=O)N2CCC(NC(=O)c3ccc(F)cc3)CC2)c1`: the inhibition was -6.06%.

Consider `Cn1c(=O)c2c(nc(N3CCOCC3)n2CCNC2=NCCC2)n(C)c1=O`, for which the inhibition is 0.36%.

Take `C/C(=N\NC(=S)NC(C)C)c1ccc(C(C)(C)C)cc1`: the inhibition was 2.12%.

Consider `Nc1scc(-c2ccncc2)c1Cl`, for which the inhibition is -1.39%.

Regarding `Cc1cc(-c2cccs2)nc(-n2cccc2)n1`, the inhibition was 2.52%.

As for `CC(C)=CCc1c(O)c(CC=C(C)C)c2occ(-c3ccc(O)cc3)c(=O)c2c1O`, the inhibition is -0.11%.

On to `Cc1cc(=O)oc2cc(OCC3CC(c4ccccc4Cl)=NO3)ccc12` (stereo not drawn), for which the inhibition was 9.86%.

Regarding `CN(C)CCCN(Cc1cc2cc3c(cc2[nH]c1=O)OCCO3)C(=O)NC1CCCCC1`, the inhibition was 26.5%.

With `Cc1nc2ccccc2nc1CC(O)(c1ccccc1)c1ccccc1`, the inhibition was 0.56%.

Consider `O=c1cc(C(F)(F)F)[nH]c(=O)n1C1CCCCC1`, for which the inhibition was -0.44%.

With `C=CCn1c(N)c(C(=O)OCC(C)C)c2nc3ccccc3nc21`, the inhibition was 88.6% (active).

`Cc1cc(S(=O)(=O)c2cc3ccc(O)c(C)c3oc2=O)ccc1F`: the inhibition is 72.4% (active).

Regarding `O=C(COc1ccccc1Cl)N1CCCCCCC1`, the inhibition is 3.37%.

As to `COc1cccc(-c2coc3cc4oc(=O)c(CC(=O)O)c(C)c4cc23)c1`, the inhibition was 6.49%.

As for `COc1ccc(CNC(=O)COc2ccccc2C(=O)c2cnn(-c3ccccc3)c2)cc1OC`, the inhibition was 6.29%.

Take `CC1CC(C)(C)CC2(C1)NC(=O)N(CC(=O)Nc1nccs1)C2=O` (stereo not drawn): the inhibition was 1.81%.

Take `Cc1ccc2nc(-c3ccco3)c(Cc3cccc(Cl)c3)n2c1`: the inhibition is 30.3% (active).

Take `O=C(Cc1ccc(Br)cc1)NCCN1CCOCC1`: the inhibition is 1.41%.

Regarding `COC(=O)c1c(C)oc2ccc(N(C(=O)Oc3ccccc3)S(=O)(=O)c3ccccc3)cc12`, the inhibition is -6.44%.

Take `COC(=O)CN1C(=O)[C@H]2[C@@H](/C=C/c3ccccc3)N3C(=O)CN(CC4CC4)C(=O)[C@@]3(Cc3ccccc3)[C@H]2C1=O`: the inhibition is 5.08%.

As to `COCCN(C(=O)CC1CCCCC1)c1c(N)n(CC(C)C)c(=O)[nH]c1=O`, the inhibition is 2.06%.

In the case of `CC(=O)Oc1cc2c(C(=O)NCCN3CCOCC3)c(C)oc2c2ccccc12`, the inhibition was 0.36%.

As for `CC(=O)Nc1ccc(S(=O)(=O)NCCC(=O)N2CCN(c3ccccc3Cl)CC2)cc1`, the inhibition is 3.53%.

In the case of `Cc1ccc(S(=O)(=O)N2C[C@]3(O)C[C@@H]4C(=O)N(c5ccccc5)C(=O)[C@@H]4C[C@]3(OC(=O)NC3CC3)C2)cc1`, the inhibition is 0.49%.

For `COc1ccc(NC(=O)N2CCCC(C(=O)Nc3ccccc3OC)C2)cc1` (stereo not drawn), the inhibition is 1.71%.

For `COc1ccc(CCNC(=O)c2ccccc2-c2ccccc2C(=O)O)cc1OC`, the inhibition was 2.28%.

On to `O=C(COc1ccc2c3c(c(=O)oc2c1)CCCC3)NCC(O)c1ccccc1` (stereo not drawn), for which the inhibition is 15.8%.

Turning to `O=C(c1c(F)cccc1F)N1CCN(c2ncc(Br)cn2)CC1`, the inhibition is -0.3%.

Regarding `Cc1nc2ccc(S(=O)(=O)NCC(=O)O)cc2s1`, the inhibition is 0.49%.

Take `CSCC[C@H](NC(=O)NC1CCCC1)C(=O)O`: the inhibition was -1.95%.

Consider `Cc1nc2nc(SCC(=O)Nc3cccc(F)c3)[nH]c2cc1Br`, for which the inhibition was -2.16%.

For `O=C(NCCc1ccccn1)c1cc(-c2ccc(Cl)cc2)nc2ccccc12`, the inhibition was -0.88%.

As for `Cc1ccc(-c2cnc(C(O)c3cccc(C)c3C)[nH]2)cc1` (stereo not drawn), the inhibition was -6.24%.

As for `O=C(OCC(=O)N1CCCC1=O)c1cc(S(=O)(=O)N2CCOCC2)ccc1Cl`, the inhibition was -0.38%.

For `COC(=O)c1cc(OC)c(OC)cc1NC(=O)C1CCCO1` (stereo not drawn), the inhibition was 15.2%.

As for `CCc1nc2ccc(C(=O)N3CCN(c4cccc(Cl)c4)CC3)cc2nc1CC`, the inhibition is -5.44%.

For `Cc1nc2ccccc2cc1O`, the inhibition is 116% (active).

As for `CC(C)=CCCC1(C)C=Cc2c(ccc3c2[nH]c2cc(O)c(C)cc23)O1` (stereo not drawn), the inhibition was -3.09%.

On to `CCCCNCc1ccc(SC)cc1`, for which the inhibition is -1.81%.

In the case of `CCn1c(=N)c(C(=O)NCCCOC)cc2c(=O)n3cccc(C)c3nc21`, the inhibition was 661% [above what the read-out allows, likely interference] (active).

As to `Cc1cccc(-n2cc(CN3CCN(C(=O)c4ncn[nH]4)CC3)c(-c3cccc(F)c3)n2)c1`, the inhibition is -3.35%.

For `COc1ccccc1C(=O)Nc1ccc(OCc2nnc3c4ccccc4c(C)nn23)cc1`, the inhibition was 1.57%.

For `CC1(C(=O)NCc2cccc3ccccc23)CCN1Cc1ccc(-c2ccccc2)o1` (stereo not drawn), the inhibition is 2.7%.

For the compound `Cc1c(NC(=O)c2cc(-c3ccc(Cl)s3)nc3ccccc23)c(=O)n(-c2ccccc2)n1C`, the inhibition was 13%.

For `O=C(NCCc1ccccc1)c1c[nH]c2ccc(F)cc2c1=O`, the inhibition is -1.25%.

For the compound `CC(C)(C)n1nnc(CCc2nnn(C(C)(C)C)n2)n1`, the inhibition was 2.81%.

For `Nc1ncnc2c1ncn2[C@@H]1O[C@H](C(=O)N2CCCN(Cc3ccccc3F)CC2)[C@@H](O)[C@H]1O`, the inhibition was -2.6%.

`CCCC(C)n1[nH]c(=O)c2c(C)cc(C)nc21` (stereo not drawn): the inhibition was 4.12%.

Turning to `CCCCCN1CC(O)=C(c2ccccc2)C1=N`, the inhibition was -3.67%.

`CCOc1ccc(C2=CC(c3ccccc3)n3ncnc3N2)cc1` (stereo not drawn): the inhibition was 48.9% (active).

(Values after PubChem BioAssay AID588726 (The Scripps Research Institute Molecular Screening Center, 2011).)
